# Only a selection was taken, and hits are over-represented in it overall.
# NTMT1 inhibitor: inhibitors of human N-terminal methyltransferase NTMT1. Q9BV86. NTMT1 MTase-Glo SAH luminescence, purified enzyme. Potency, µM (highest dose often 114 µM), inactives show top-dose activity change, negative = inhibition, hits mostly inhibitors. actives 2.5% (n = 59,000). AID 1645870;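 note: plate controls were DMSO vehicle for no effect and no enzyme for full effect; nearly all actives have a fitted effect of over 65% in size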
# Target sequence (Q9BV86 whole entry, looked up): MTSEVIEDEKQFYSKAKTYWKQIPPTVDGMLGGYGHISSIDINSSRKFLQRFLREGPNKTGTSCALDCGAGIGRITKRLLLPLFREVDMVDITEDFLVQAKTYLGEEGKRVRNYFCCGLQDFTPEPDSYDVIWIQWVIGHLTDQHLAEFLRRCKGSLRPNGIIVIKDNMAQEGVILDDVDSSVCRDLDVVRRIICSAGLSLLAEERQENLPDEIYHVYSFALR
# HTT-AS promoter: activators of huntingtin-antisense promoter activity. HEK293 HTT-AS promoter firefly luciferase reporter, 24 h; response scale: percent change from vehicle, -100% = no light. Potency, µM (doses to about 57.5 µM), for the others: at the top dose activity change, positive = activation, hits mostly activators. actives 0.24% (n = 48,000); note: nearly all actives have a fitted effect of over 55% in size
#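 Firefly luciferase signal from promoter-reporter HEK293 cells was scaled between vehicle (0%) and zero RLU (-100%). Compounds were tested at final concentrations of up to 57.5 uM over 24 h at 37 degrees C. PTC124 at 50 uM final served as control inhibitor.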
# HTT prom inh: HTT promoter inhibition; HEK293 HTT promoter firefly luciferase reporter, 24 h; Potency, µM (titrated, usually from 57.5 µM), for the others: at the highest dose activity change, negative = inhibition, hits mostly inhibitors; actives 0.93% (n = 48,000); note: nearly all actives have a fitted effect of over 50% in size
#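 Luminescence was read after Dual-Glo reagent and a 10 min room-temperature incubation. Values were normalized to vehicle (0% activity) and zero RLU (-100% activity). Reporter HEK293 cells had been exposed to compounds (up to 57.5 uM final) for 24 h.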
# * marks the source's active call; other numbers are inactive results; ? = inconclusive; . = not tested or not shown; ! = not active in a repeat; [ ] = dose if it differs, or a comment. Calls come from the whole dose curve; as a rule, active = well fitted curve in the direction sought with a large enough effect; inconclusive = small, poorly fitted or top-dose-only effect, or another doubt; inactive = no such curve, though single readings can be large; an effect the other way counts as inactive or inconclusive. Potency is the fitted concentration of half-maximal effect.
SMILES,NTMT1 inhibitor,HTT-AS promoter,HTT prom inh
Cc1ccc(-c2nn3c(C)nnc3s2)cc1NCc1ccc(-c2cccc(Cl)c2)o1,9%,.,.
CC[C@H](C)[C@@H]([C@@H](CC(=O)N1CCC[C@H]1[C@H](OC)[C@@H](C)C(=O)N[C@@H](Cc1ccccc1)c1nccs1)OC)N(C)C(=O)[C@@H](NC(=O)[C@H](C(C)C)N(C)C)C(C)C,14%,.,.
COc1ccc(CN(C(=O)c2cc3ccccc3oc2=O)C2CCS(=O)(=O)C2)cc1OC (stereo not given),-14%,11µM*,48%
Cc1ccc(-c2nc3ccccn3c2Nc2ccc3c(c2)OCCO3)o1,16µM*,5%,-11%
COc1ccc(N2CCN(C(=O)c3ccc4nc(N5CCC(C)CC5)sc4c3)CC2)cc1,1%,-72%,2.2µM*
COc1ccc(NC(=O)c2noc3c2CSc2ccccc2-3)cc1Cl,4%,7%,3%
Cc1cccc2nc(NC3=NC(c4[nH]ncc4Cl)C4=C(CCCC4=O)N3)oc12 (stereo not given),-3%[57.5 µM],.,.
FC(F)(F)c1ccccc1-c1nc(NCc2ccc(-c3ccc(Cl)cc3)cc2)c2ccccc2n1,18%,.,.
CO[C@@H](Cc1ccc(OCCc2nc(-c3ccccc3)oc2C)c2ccsc12)C(=O)O,-5%[57.5 µM],.,.
CCN(Cc1ccccc1)S(=O)(=O)c1cc(C(=O)Nc2cc(Cl)cc(Cl)c2)ccc1F,10%,-45%,25µM*
c1ccc(CNc2nc(-c3cccs3)nc3ccccc23)cc1,5%,.,.
Cc1cccc(-c2nc3c(cnn3-c3ccccc3)c(=O)n2-c2ccc(Br)cc2)c1,89µM*,9%,-7%
C/C(=C\c1ccc(F)cc1)C1Nc2cccc3cccc(c23)N1,-5%,.,.
CCc1ccc(C2Sc3ccccc3NC3=C2C(=O)c2ccccc23)cc1 (stereo not given),-14%,-1%,?
CC(=O)N1c2ccc(S(=O)(=O)N3CCN(c4cccc(Cl)c4)CC3)cc2CC1C (stereo not given),-16%,-20%,8%
CCOc1ccc(-c2cn3c(n2)sc2cc(C(=O)NCCCN(CC)CC)ccc23)cc1,40µM*,-66%,?
CCc1cccc(NS(=O)(=O)c2ccc3c(c2)CC(C)N3C(=O)C2CC2)c1 (stereo not given),23%,-79%,14µM*
Cn1cc(-c2c[nH]c3ncnc(N4CCOCC4)c23)cn1,-12%,.,.
Cc1nc2nc(-c3ccc(Cl)cc3Cl)nn2c(C)c1CCC(=O)Nc1ccc(F)cc1,4%,-80%,7.9µM*
Fc1cccc(Cl)c1CNc1n[nH]c(-c2ccco2)n1,-26%,5µM*,47%
CC(=O)Nc1sc2c(c1-c1ccc3nc[nH]c3c1)CCNC2,50µM*,.,.
Cc1ccc(C)c(NC(=O)N2CCN(C)c3ncccc32)c1,14%,-28%,?
C[n+]1cc2c3c(ccc2c2ccc4cc5c(cc4c21)OCO5)OCO3,?,-93%[25.1 µM],2.8µM*
O=C(Nc1ncc(Cc2ccc(C(F)(F)F)cc2)s1)c1cnc(-c2ccccc2)[nH]1,18%,.,.
c1ccc(CNCc2ccc(CN3CCCNCCNCCCNCC3)cc2)nc1,23%,.,.
SMILES,NTMT1 inhibitor,HTT-AS promoter,HTT prom inh
O=C1CCc2cc([S+](=O)([O-])Nc3ccc(Cl)c(Cl)c3)c(NCCCO)cc2N1,-1%,.,.
O=C(NNc1nc2cc(F)ccc2n2cccc12)c1cnccn1,8%[57.5 µM],.,.
CC1CCC23COC(=O)C2=CC(O)CC3C1(C)CCc1ccoc1 (stereo not given),-7%[29.8 µM],.,.
COc1cccc(C(=O)NC(c2ccc(Cl)cc2)c2cc(Cl)c3cccnc3c2O)c1 (stereo not given),10%,-44%,?
Cc1ccc(OCCn2c(CCNC(=O)c3cccc(C(F)(F)F)c3)nc3ccccc32)cc1,4%[57.5 µM],.,.
CCCCOC(=O)NC(=O)C1c2ccccc2Oc2ccccc21,6%[57.5 µM],.,.
COc1cc(Nc2ccc([N+](=O)[O-])cc2C(=O)O)cc2ccccc12,-7%[57.5 µM],.,.
Cc1cccc(-c2nnc(C)n2CCCn2ccnc2)c1[N+](=O)[O-],-23%,.,.
C=C1C(=O)OC2/C=C(\CO)CC/C=C(\C=O)C(OC)C(OC(=O)C(C)CC)C12 (stereo not given),13%[29.8 µM],.,.
COC(=O)c1ccc(OC(C)=O)c2ncccc12,17%,.,.
